# DT40 TDP1 no CPT = qHTS for Inhibitors of human tyrosyl-DNA phosphodiesterase 1 (TDP1): qHTS in cells in absence of CPT. AID 686978, 2013. 420,000 compounds, 15% hits. Potency, µM (series often up to 46.2 µM), for the others: at the highest dose activity change, negative = growth inhibition, usual class: inhibitors. DT40 Tdp1-/- hTDP1 cells, no CPT, ATP luminescence, 48 h; also: potency is read from the fitted curve at half-maximal effect; nearly all actives have a fitted effect of over 55% in size
#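 Growth kinetics read by CellTiter-Glo luminescence after ≥48 hr at 37 °C. Cells: DT40 Tdp1-/- stably carrying human TDP1, 400 per well, compound exposure in the absence of CPT (DMSO vehicle).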
# DT40 TDP1 CPT = qHTS for Inhibitors of human tyrosyl-DNA phosphodiesterase 1 (TDP1): qHTS in cells in presence of CPT; chicken DT40 Tdp1-/-;hTDP1 cells + 20 nM CPT, ATP luminescence, 48 h; Potency, µM (highest dose often 46.2 µM), for inactives: top-dose activity change, negative = growth inhibition, hits mostly inhibitors; 420,000 compounds, 12% hits; AID 686979, 2013; also: potency is read from the fitted curve at half-maximal effect; nearly all actives have a fitted effect of over 55% in size
#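 Chicken DT40 Tdp1-/- cells stably complemented with human TDP1 were seeded at 400 cells/well in medium containing 20 nM camptothecin, exposed to pin-transferred compounds, and grown at 37 °C for at least 48 hr. Viability was read as ATP luminescence.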
# IL1B secr inh = qHTS for Inhibitors of Inflammasome Signaling: IL-1-beta AlphaLISA Primary Screen | THP-1 LPS/ATP IL-1B secretion, AlphaLISA, 16 h; stronger effect = lower value | activity change, % at 57.5 µM | 360,000 compounds, 4.7% hits | AID 743279, 2014; in the data active = activity change below about -50%; inconclusive = mostly about -30% to -49%
#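 Secreted IL-1B measured by AlphaLISA bead assay after 16 h compound exposure of THP-1 cells; compounds (final up to 57.5 uM) added 1 h before LPS (250 ng/mL) and ATP (1.25 mM) stimulation; lower signal means less secretion.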
# HT1080 IDH1KD tx = qHTS for induction of synthetic lethality in tumor cells producing 2HG: qHTS for the HT-1080-IDH1KD cell line; Potency, µM (highest dose often 46.1 µM), inactives show at the highest dose activity, negative = toxicity, hits mostly cytotoxic; AID 686971, 2013; 360,000 compounds, 2% hits; HT-1080 IDH1 knockdown viability, ATP luminescence, 48 h;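 also: potency is read from the fitted curve at half-maximal effect; 0% = DMSO wells and -100% = cell-free medium wells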
#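 Assay cells: HT-1080 with IDH1 knockdown, 750 per well, RPMI/5% FBS. Exposure: 48 h at 37 °C following 2 h pre-incubation. Read: CellTiter-Glo luminescence; fitted concentration-response, curve class assigned.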
# uPA surface inh = qHTS for Inhibitors of Cell Surface uPA Generation; cell surface uPA generation assay, qHTS; Potency, µM (top dose mostly 38.3 µM), for inactives: at the top dose activity change, negative = inhibition, hits mostly inhibitors; 330,000 compounds, 0.31% hits; active = well fitted inhibition curve with a large enough effect; inconclusive = small, poorly fitted or top-dose-only effect; inactive = no such curve, though single readings can be large or run the other way; tested in mouse RAW 264.7 cells; also: potency is read from the fitted curve at half-maximal effect; nearly all actives have a fitted effect of over 55% in size
# HT1080NT lethal = qHTS for induction of synthetic lethality in tumor cells producing 2HG: qHTS for the HT-1080-NT fibrosarcoma cell line; HT-1080-NT fibrosarcoma viability, CellTiter-Glo ATP luminescence, 48 h; Potency, µM (highest dose often 46.1 µM), without a hit: top-dose activity, negative = less viability, hits mostly cytotoxic; 360,000 compounds, 1.6% hits;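 also: NT is the 2HG producing partner of a matched IDH1 knockdown line; potency is read from the fitted curve at half-maximal effect; 0% = DMSO-treated cells and -100% = media-only wells without cells; nearly all actives have a fitted effect of over 55% in size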
#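 Viability by CellTiter-Glo luminescence after 48 h compound exposure at 37C of HT-1080-NT cells (750/well, RPMI, 5% FBS). % activity scaled between DMSO wells and medium-only wells, then curve-fitted and categorized by curve class.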
# An asterisk follows results filed as active; ? = inconclusive; nt = no result shown. The list is not random: actives were taken first. Their share in the collection is about 19%. Unless noted, calls follow the shape of the dose curve; as a rule, active = well fitted curve in the direction sought with a large enough effect; inconclusive = small, poorly fitted or top-dose-only effect, or another doubt; inactive = no such curve, though single readings can be large; an effect the other way counts as inactive or inconclusive. Unless noted, % is scaled to controls: 0 for no effect and ±100 for the full control effect.
SMILES,DT40 TDP1 no CPT,DT40 TDP1 CPT,IL1B secr inh,HT1080 IDH1KD tx,uPA surface inh,HT1080NT lethal
COC(=O)N1CCC2(CC1)CN(c1ccncc1)C2,?,-16%,nt,nt,nt,nt
Cc1cccc(NC(=O)C(=O)NCC2CCCN2S(=O)(=O)c2cccs2)c1C (configuration not stated),?,21µM*,-10,1%,4%,6%
COC(=O)c1cc(NC(=O)N2c3ccccc3Sc3ccccc32)cc(C(=O)OC)c1,?,?,-7,-17%,1%,-20%
O=C(Nc1ccc(F)c(Cl)c1)c1cc(C2CCCN(C(=O)c3cccs3)C2)on1 (configuration not stated),?,?,-12,-22%,nt,-15%
COc1ccccc1NC(=O)c1cc2ccc(O)cc2o/c1=N\O,?,?,-63*,?,-3%,?
COc1cc(C(=O)Nc2ccc(Cl)c(C(F)(F)F)c2)cc(OC)c1OC,23µM*,15µM*,-84*,-17%,-3%,?
O=C1Nc2c(c(=O)[nH]c(=O)n2-c2ccccc2)C1(NS(=O)(=O)c1ccc(Cl)cc1)C(F)(F)F (configuration not stated),4%,2%,nt,nt,nt,nt
CCCCCCn1c(NCC)nc2c1c(=O)n(C)c(=O)n2C,2.6µM*,6.5µM*,-7,-18%,-10%,-23%
C[n+]1ccccc1COc1ccc(C(C)(C)C)cc1,2.3µM*,2.1µM*,-5,-23%,-9%,-10%
Cc1ccc(O)c(C(=O)CC(=O)c2ccc(Cl)cc2)c1,5.8µM*,7.3µM*,0,?,-20%,?
CC(C)NC[C@@H](O)COc1ccc(COCCOC(C)C)cc1,-13%,6%,nt,nt,nt,nt
CCn1c(=O)c2[nH]c(SC)nc2n(CC)c1=O,-8%,3%,12,-6%,nt,0%
COc1cc([N+](=O)[O-])cc(/C=N/NC(=O)C(C)Nc2ccccc2C)c1O (configuration not stated),18µM*,15µM*,1,?,-8%,-28%
Cc1ccccc1C(=O)N1N=C(c2cccc(NS(C)(=O)=O)c2)CC1c1cccs1 (configuration not stated),-24%,-27%,-19,-1%,-3%,-5%
CC1(C(=O)Nc2ccc3ccccc3c2)CCC(=O)N1CCc1c[nH]c2ccccc12 (configuration not stated),?,?,-3,?,nt,?
Cc1nn(C(C)C(=O)NCc2ccccc2Cl)c(=O)c2c1sc1ccccc12 (configuration not stated),?,?,6,-3%,-2%,-2%
COc1ccc(NC(=O)c2sc3ncnc(N4CCN(c5ccccn5)CC4)c3c2C)cc1Cl,5.8µM*,21µM*,?,1%,4%,-10%
CCOC(=O)c1ccc(N2CCN(c3cc(C)ccc3C)CC2)c(N)c1,16µM*,15µM*,-13,-1%,6%,1%
CC(C)c1ccc(S(=O)(=O)c2cc3cc(Br)ccc3oc2=O)cc1,?,-15%,8,13µM*,0%,13µM*
O=C(Nc1ccc(Cl)cc1)C1=Cc2cc(Cl)ccc2OC1,26µM*,18µM*,-17,4%,2%,20%
CCOC(=O)C1CCN(C(=O)C2CCCN(S(=O)(=O)c3ccc(OCC)c(Cl)c3)C2)CC1 (configuration not stated),5.8µM*,6.5µM*,8,-22%,-2%,?
CCOC(=O)CCCCC(=O)c1[nH]c(=O)[nH]c1CSc1nc(-c2ccccc2)c(C#N)c(=O)[nH]1,3%,10%,-66*,20%,-9%,-9%
O=C(CCNC(=O)c1ccc(Cl)cc1)NCc1ccco1,-13%,-7%,0,0%,3%,-1%
C/C(=N/NC(=O)OC(C)(C)C)c1ccco1,-3%,5%,-3,-9%,-2%,-9%
C[C@@H](C(=O)NCc1ccccn1)[C@@H]1C[C@@]1(C)[C@@H](NC(=O)OCc1ccccc1)c1ccccc1,13µM*,23µM*,-14,16%,0%,0%
SMILES,DT40 TDP1 no CPT,DT40 TDP1 CPT,IL1B secr inh,HT1080 IDH1KD tx,uPA surface inh,HT1080NT lethal
Cc1cccc(CNC(=O)c2sc3ncnc(N(C)C4CCCCC4)c3c2C)c1,21µM*,18µM*,nt,nt,nt,nt
O=C(Nc1nnc(COc2ccc(F)cc2)s1)Nc1ccccc1F,-23%,-14%,8,20%,1%,18%
Cc1nccn1-c1c([N+](=O)[O-])c(=O)n(C)c2ccccc12,-21%,8%,-92*,-21%,-9%,-14%
CC(=O)Nc1nonc1-c1nnc(SCC(=O)Nc2cc(Cl)ccc2C)n1C,-26%,-20%,nt,nt,nt,nt
N#C/C(=C\c1cccc(F)c1)c1nc(-c2cc3ccccc3oc2=O)cs1,-8%,-2%,nt,nt,nt,nt
COC(=O)c1ccc2c(=O)[nH]c(CSc3nc(-c4ccc(F)cc4)cs3)nc2c1,-22%,-3%,33,22%,-11%,21%
COCCCNC(=O)c1ccc(-n2c(-c3ccccc3)cc3c2CCCC3)cc1,21µM*,?,nt,nt,nt,nt
COC(=O)C(=N/Nc1ccccc1C(=O)OC)/C(C)=N/O,-7%,12%,14,?,-1%,?
Cc1cc(C)c(C(=O)/C=C/c2ccc3c(c2)OCO3)c(=O)[nH]1,?,?,-91*,0%,1%,1%
c1ccc(COc2ccc(OCCCNC3CCCC3)cc2)cc1,21µM*,?,-96*,?,-5%,23µM*
Clc1ccc(-c2nc3c4ccccc4ccn3c2Cc2ccccc2)cc1,10µM*,16µM*,44,0%,nt,-16%
COCCNc1ccnc(-c2c(C)noc2C)n1,5%,9%,nt,nt,nt,nt
COc1ccc(-c2nc3c(c(SC)n2)Cc2c(CO)cnc(C)c2O3)cc1,-10%,-6%,nt,nt,nt,nt
COc1ccccc1-c1nc(-c2ccccn2)no1,13µM*,13µM*,7,23µM*,1.4µM*,21µM*
Cc1sc2ncnc(N3CCC(C(=O)NNC(=O)c4ccccc4Cl)CC3)c2c1C,21µM*,15µM*,-14,-2%,9%,5%
COc1ccc(N2CC(c3nc(-c4ccccc4C)no3)CC2=O)cc1Cl (configuration not stated),-22%,-22%,nt,nt,nt,nt
CC(C)[C@H](NC(=O)OC(C)(C)C)c1cc(C(=O)N[C@@H](C)c2ccccc2)c(N)s1,?,?,-28,-2%,nt,-7%

# Source: PubChem BioAssay (National Center for Advancing Translational Sciences (NCATS))
